High-throughput results as filed in PubChem BioAssay.
Rows were chosen to be rich in hits. Some 9.3% of all compounds tested hit in one or more screens of this group.
ELG1 DNA repair: ELG1-dependent DNA repair inhibition; Potency, µM (doses to about 46.1 µM), inactives show at the top dose activity change, negative = inhibition, actives largely listed as inhibitors; 2.3% of 330,000 active; HEK293T ELG1-luciferase reporter, luminescence, 16 h; DNA damage induced by 5-fluorouridine; note: % is set by controls: 0 for no effect and ±100 for the full control effect; nearly all actives have a fitted effect of over 55% in size
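In this reporter screen, reduction of luminescence relative to DMSO vehicle indicated activity. Compounds and 5-fluorouridine were added together to 2,000 cells per well, incubated for 16 hr at 37 °C, then developed with ONE-Glo.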
SMN2 splice enh: increases expression of the SMN2 splice variant. HEK293 SMN2-luciferase splicing reporter, luminescence, 30-36 h. Potency, µM (highest dose often 46.1 µM), without a hit: at the top dose activity change, positive = activation, hits mostly activators. 2.8% of 210,000 active. AID 1458; note: % of control where 0% means no effect; nearly all actives have a fitted effect of over 55% in size
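qHTS luciferase splicing reporter: luminescence rises when SMN2 exon 7 is included in transfected HEK293 cells. Compound exposure lasted 30-36 h at 37C, with 4.5 mM final sodium butyrate as control, followed by a ONE-Glo read.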
ELG1 genotoxic: genotoxicity induction in ELG1-luciferase HEK293T cells; Potency, µM (titrated, usually from 46 µM), for the others: top-dose activity change, positive = activation, most hits filed as activators; HEK293T ELG1-luciferase reporter, luminescence, 16 h; 1.3% of 330,000 active; AID 504466; note: % of control where 0% means no effect; nearly all actives have a fitted effect of over 60% in size
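Genotoxicity was scored as increased ELG1-luciferase reporter signal, measured by ONE-Glo luminescence (30 min, room temperature). Compound or vehicle exposure of the HEK293T reporter cells lasted 16 hr at 37°C.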
FLuc counter: counter-screen for miR-21 project: firefly luciferase inhibitors or activators; P08659; purified FLuc, Km substrates, luminescence inhibition; Potency, µM (highest dose often 57.5 µM), for inactives: at the top dose activity change, negative = inhibition, most hits filed as inhibitors; 6.9% of 360,000 active; AID 588342;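 note: plate controls were vehicle for no effect and reference inhibitor for full effect; nearly all actives have a fitted effect of over 55% in size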
Target sequence (P08659 whole entry, looked up): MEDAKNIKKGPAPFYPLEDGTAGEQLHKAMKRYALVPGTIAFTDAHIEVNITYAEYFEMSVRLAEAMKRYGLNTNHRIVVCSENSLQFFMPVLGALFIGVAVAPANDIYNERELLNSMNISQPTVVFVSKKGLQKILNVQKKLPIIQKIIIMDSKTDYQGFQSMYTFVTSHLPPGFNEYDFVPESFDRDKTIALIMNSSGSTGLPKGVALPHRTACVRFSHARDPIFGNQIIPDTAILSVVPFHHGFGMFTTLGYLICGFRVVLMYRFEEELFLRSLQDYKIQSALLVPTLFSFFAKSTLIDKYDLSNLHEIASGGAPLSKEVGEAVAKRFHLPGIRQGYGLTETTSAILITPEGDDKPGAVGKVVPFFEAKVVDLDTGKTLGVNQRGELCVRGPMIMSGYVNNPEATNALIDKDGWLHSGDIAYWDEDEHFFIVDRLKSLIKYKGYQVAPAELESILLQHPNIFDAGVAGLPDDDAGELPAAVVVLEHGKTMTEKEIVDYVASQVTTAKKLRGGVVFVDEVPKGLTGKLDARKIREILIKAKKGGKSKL
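Purified P. pyralis luciferase, 10 nM final, with Km-level 10 uM D-luciferin and 10 uM ATP in 50 mM Tris acetate pH 7.5, 10 mM Mg acetate, 0.01% Tween-20, 0.05% BSA; 6-point qHTS titration about 60 µM downward; luminescence read.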
Rab9 promoter act: Rab9 promoter activation. Huh7 Rab9 promoter-luciferase reporter, luminescence, 24 h. Potency, µM (top dose mostly 9.22 µM), without a hit: at the highest dose activation, negative = inhibition, actives largely listed as activators. 2.8% of 320,000 active. AID 485297; note: % of control where 0% means no effect; nearly all actives have a fitted effect of over 60% in size
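Luciferase signal after 10 min detection reagent at ambient indicates Rab9 promoter upregulation; stably transfected Huh7 cells were treated 24 h with compound in DMSO at 37 °C, 5% CO2.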
NPC1 prom act: NPC1 promoter activation. Potency, µM (doses to about 9.22 µM), for inactives: at the top dose activation, usual class: activators. 2.4% of 320,000 active. Huh7 NPC1 promoter luciferase reporter, 24 h; note: % of control where 0% means no effect; nearly all actives have a fitted effect of over 60% in size
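Compounds in DMSO were transferred onto Huh7 NPC1-luciferase reporter cells pre-incubated 2 h; after 24 h at 37 °C, Amplite reagent was dispensed and luminescence recorded 10 min later.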
An asterisk follows results filed as active; ? = inconclusive; . = no result given; [ ] = another dose, or the depositor's remark. Calls come from the whole dose curve; as a rule, active = well fitted curve in the direction sought with a large enough effect; inconclusive = small, poorly fitted or top-dose-only effect, or another doubt; inactive = no such curve, though single readings can be large; an effect the other way counts as inactive or inconclusive. Potency is the fitted concentration of half-maximal effect.

SMILES	ELG1 DNA repair	SMN2 splice enh	ELG1 genotoxic	FLuc counter	Rab9 promoter act	NPC1 prom act
Cc1cc2nc(-c3ccc(SCC(=O)Nc4ccc5c(c4)OCCO5)nc3)[nH]c2cc1C	?	?	?	0.338µM*	3.98µM*	2.82µM*
Cc1ccc(S(=O)(=O)N2CCOCC2)cc1N/N=C(\C#N)c1nc2ccccc2[nH]1	8.2µM*	.	-3.0%	-7.1%	-1.5%	-6.7%
NS(=O)(=O)c1cc(C(=O)OCC(=O)c2ccc3c(c2)OCCO3)ccc1Cl	15.4%	-0.7%	?	0.213µM*	2.82µM*	2.82µM*
CNC(=S)N1N=C2c3ccccc3CCC2C1c1ccccc1Cl (stereo unspecified)	?	.	-2.6%	-3.9%	-5.6%	-6.3%
COc1ccc(CC(=O)NCc2nnc(SCC(=O)Nc3ccccc3)n2C)cc1	-5.8%	0.0%	-2.2%	?	2.7%	-5.8%
CCOc1ccc(NC(=O)N2CCC(c3ccc(C)cc3)C2)cc1 (stereo unspecified)	29.6%	-5.9%	5.4%	-7.4%	-0.6%	14.1%
O=S(=O)(Nc1cccc(S(=O)(=O)N2CCCCCC2)c1)c1ccccc1	2.4%	.	-2.5%	-12.6%	-2.5%	-1.0%
COc1ccc(CNC(=O)C2COc3ccccc3O2)cc1 (stereo unspecified)	?	12.6µM*	13.6%	?	?	?
O=C1C2C3C=CC(C4CC34)C2C(=O)N1/N=C/c1ccc(-c2ccc(F)cc2[N+](=O)[O-])o1 (stereo unspecified)	?	0.2%	-2.3%	13.5µM*	-1.6%	5.6%
CCCc1nc2ccc(NC(C)=O)cc2c(=O)n1Cc1ccc(Cl)cc1	?	4.9%	?	?	?	3.55µM*
Cc1occc1C(=O)N/N=C/c1cccs1	?	24.7%	11.0%	?	?	?
Cc1ccc(N/C=C2\CCCCC2=O)nc1	?	17.8%	?	21.3µM*	?	3.9%
Cc1ccc(NC(=O)c2cc3nc(C)cc(C)n3n2)cc1	?	11.2µM*	1.46µM*	4.78µM*	0.891µM*	0.631µM*
CCc1ccc(C(=O)Nn2cnc3ccccc3c2=O)cc1	?	.	?	8.49µM*	2.24µM*	2.51µM*
CCc1ccc(NC(=O)C2C3/C=C\CCCCC32)cc1 (stereo unspecified)	?	11.2µM*	?	?	3.16µM*	4.47µM*
Cc1ccccc1OCC(=O)Nc1nnc(S(=O)(=O)N(C)c2ccccc2)s1	.	.	.	0.953µM*	.	.
CC(C)CCNC(=O)C(c1ccco1)N(Cc1ccc(F)cc1)C(=O)c1snc(C(N)=O)c1N (stereo unspecified)	-9.2%	18.7%	-3.3%	0.8%	2.2%	-0.1%
Cc1cc2c(N)cccc2nn1	18.7%	2.2%	-3.1%	0.3%	1.9%	14.5%
Cc1nn(-c2ccccc2)c(/N=C/c2ccc(O)cc2)c1-c1ccccc1	?	17.8µM*	14.1%	-5.3%	?	?
CN1CCN(/N=C/c2ccc(OCc3ccccc3)cc2)CC1	?	.	?	9.53µM*	2.82µM*	3.55µM*
CSc1ccccc1C(=O)N1CCCC(CNC(=O)c2ccc(F)cc2)C1 (stereo unspecified)	20.1%	.	-0.6%	-10.4%	-1.5%	-1.3%
CC(=O)c1cccc(N=c2scc(-c3ccc(S(=O)(=O)N4CCOCC4)cc3)n2CCO)c1	?	-97.7%	0.4%	0.5%	-29.8%	-23.3%
CC(C)CN(CC(C)C)S(=O)(=O)c1ccc(C(=O)Nc2sc3c(c2C(N)=O)CC(C)(C)NC3(C)C)cc1	.	.	.	0.4%	.	.
O=C(Nc1ncccc1O)c1ccc2c(c1)OCCO2	?	.	20.6µM*	15.1µM*	2.51µM*	3.55µM*
Cc1ccc2c(CN(C)Cc3ccccc3)cc(=O)oc2c1C	?	.	10.1%	15.1µM*	?	?
SMILES	ELG1 DNA repair	SMN2 splice enh	ELG1 genotoxic	FLuc counter	Rab9 promoter act	NPC1 prom act
Cc1c(NC(=O)c2ccccc2)c(=O)n(-c2ccccc2)n1C	10.2%	-12.0%	2.2%	0.2%	0.0%	1.0%
CCCS(=O)(=O)Nc1cc(C(F)(F)F)ccc1OCCOC	0.9%	19.9%	6.1%	-0.6%	1.4%	1.3%
NNc1nc2sc3c(c2c(=O)n1Cc1ccccc1)CCC3	23.1%	.	5.9%	6.75µM*	17.1%	-3.6%
c1ccc(-c2nnc3sc(-c4csc5c4CCCC5)nn23)cc1	?	?	10.2%	15.1µM*	16.5%	13.9%
c1ccc(-c2cc(-c3nc4ccccc4[nH]3)c3ccccc3n2)cc1	20.6µM*	-99.9%	-17.3%	?	-0.7%	1.2%
O=C(CSCC(=O)NC1CC1)Nc1ccccc1	1.4%	-9.4%	-4.3%	12.7%	0.0%	-4.3%
O=[N+]([O-])c1cccc(S(=O)(=O)Nc2cccc(-c3ccc(N4CCCC4)nn3)c2)c1	?	.	?	9.53µM*	12.2%	-1.7%
Cc1occc1C(=O)N/N=C/c1ccc(-c2ccccc2)cc1	?	.	0.164µM*	0.675µM*	0.398µM*	0.316µM*
O=C(CCCNC(=O)/C(=C\c1ccc(F)cc1)NC(=O)c1ccccc1)OCc1ccccc1	-6.7%	11.8%	-2.3%	1.3%	4.1%	1.9%
Oc1c(/C=N/Nc2cccc3cccnc23)ccc2ccccc12	?	11.2µM*	?	?	3.16µM*	?
CCOc1ccc(S(=O)(=O)N2CCc3cc(OC)c(OC)cc3C2)cc1	-14.2%	-22.1%	-0.7%	-0.6%	-4.6%	-16.9%
OC(c1ccccc1)c1ccncc1 (stereo unspecified)	?	.	-3.0%	10.6%	-0.6%	-1.0%
COc1ccc(CN2CCN(Cc3cc4ccccc4o3)CC2CCO)c(F)c1 (stereo unspecified)	-9.3%	.	-1.3%	-0.8%	-2.0%	-2.6%
COc1ccc2cc(-c3ccsc3)ncc2c1	?	.	?	1.9µM*	-0.5%	?
Cc1ccc(C(=O)Nc2ccc3c(c2)OCO3)cc1NC(=O)c1ccco1	?	?	9.8%	?	?	17.7%
Cc1ccc(OCc2ccc(C(=O)Nc3nccs3)o2)cc1	?	9.8%	3.1%	16.9µM*	15.9%	25.8%
COc1ccccc1NC(=O)NNC(=O)c1ccc(-c2ccccc2)cc1	22.4%	.	6.1%	?	4.0%	-0.2%
Cc1cc(C(=O)Nc2ccccn2)cs1	?	7.94µM*	?	10.7µM*	1.41µM*	1.41µM*
COc1ccccc1NC(=O)Nc1nc(C(C)(C)C)cs1	-6.2%	5.8%	-4.2%	8.49µM*	15.2%	-2.6%
CCCc1ccc(OCc2nc(-c3ccc(NC(=O)c4cccs4)cc3)no2)cc1	?	?	?	13.5µM*	?	21.8%
CCc1n[nH]c(=S)n1/N=C/C(C)=C\c1ccccc1	-14.8%	.	0.7%	?	2.7%	21.9%
